# This is a sample that favours compounds with a hit; in the whole collection about 6.7% have one here.
# KB-V1 MDR tox = kills drug-selected multidrug resistant KB-V1 cells. KB-V1 MDR cells viability, CellTiter-Glo, 72 h. Potency, µM (highest dose often 46.1 µM), hits mostly cytotoxic. actives 3.4% (n = 400,000). AID 1347076; note: % is set by controls: 0 for no effect and ±100 for the full control effect; nearly all actives have a fitted effect of over 60% in size
#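 qHTS viability screen in drug-selected KB-V1 MDR cells: 72 h compound treatment at 37 degrees C, ATP luminescence end point.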
# MCF10A rerep = DNA re-replication induction in MCF 10a cells; MCF 10A DNA re-replication, Hoechst nuclear intensity, 48 h; Potency, µM (highest dose often 46.1 µM), without a hit: top-dose activity, positive = re-replication, actives largely listed as activators; actives 2.9% (n = 350,000); note: % of control where 0% means no effect; nearly all actives have a fitted effect of over 50% in size
# KB-3-1 tox = KB-3-1 parental cell cytotoxicity. actives 1.4% (n = 400,000). Potency, µM (top dose mostly 46.1 µM), actives largely listed as cytotoxic. KB-3-1 viability, CellTiter-Glo ATP luminescence, 72 h; note: % is set by controls: 0 for no effect and ±100 for the full control effect; nearly all actives have a fitted effect of over 60% in size
#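 KB-3-1 parental drug-naive adenocarcinoma cells in DMEM/10% FBS, incubated 72 h at 37 C with pin-transferred compounds across a concentration series. Viability by CellTiter-Glo luminescence; concentration-response curves fitted after normalization.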
# SW480 rerep = inducers of DNA re-replication in SW480 colon cancer cells; SW480 DNA re-replication, Hoechst DNA content imaging, 48 h; Potency, µM (series often up to 46.1 µM), inactives show at the highest dose re-replication activation, hits mostly activators; actives 1.8% (n = 340,000); note: % of control where 0% means no effect; nearly all actives have a fitted effect of over 55% in size
#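 Readout is total intensity of Hoechst-stained nuclei, excited at 405 nm and collected at 500-530 nm. Compound treatment lasted 48 hr at 37 C in 5% CO2 before staining.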
# PINK1 modulator = PINK1 expression modulation | PINK1 immunofluorescence, high-content cytometry, 24 h | Potency, µM (series often up to 76.6 µM), inactives show top-dose activation (PINK1 increase), usual class: activators | actives 0.2% (n = 410,000); active = well fitted activation curve with a large enough effect; inconclusive = small, poorly fitted or top-dose-only effect; cell line not stated here; note: % of control where 0% means no effect; nearly all actives have a fitted effect of over 65% in size
#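 Readout is PINK1 immunofluorescence, quantified alongside mitochondrial, cell and nuclear markers by laser-scanning microplate cytometry. Cells from a stable line were exposed to compound titrations (5 concentrations) for 24 hours, with CCCP controls.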
# * = called active by the depositor; i = inactive; ? = inconclusive; . = no result shown; [ ] = dose if it differs, or a comment. Unless noted, calls come from the whole dose curve; as a rule, active = well fitted curve in the direction sought with a large enough effect; inconclusive = small, poorly fitted or top-dose-only effect, or another doubt; inactive = no such curve, though single readings can be large; an effect the other way counts as inactive or inconclusive. Potency is the fitted concentration of half-maximal effect.
SMILES,KB-V1 MDR tox,MCF10A rerep,KB-3-1 tox,SW480 rerep,PINK1 modulator
C[N+]1=C(/C=C/Nc2ccccc2Cl)C(C)(C)c2ccccc21,?,5%,i,8%,?
O=[N+]([O-])c1ccc(S(=O)Cc2ccccc2)c([N+](=O)[O-])c1 (stereo not drawn),?,4.1µM*,?,23µM*,-7%
O=C(NCCCN1CCOCC1)c1cccc(S(=O)(=O)N2CCN(c3ccccc3)CC2)c1,i,16%,i,-16%,-2%
COc1ccc(S(=O)(=O)N(CC(=O)Nc2ccc(C)cc2)c2ccc(C)cc2)cc1OC,?,.,i,.,-1%
O=C(NNc1ccc([N+](=O)[O-])cc1)c1ccccc1Cl,?,2%,i,4%,0%
CCCOc1ccc(/C=N/Nc2cc(N3CCOCC3)ncn2)c(O)c1,i,15%,12µM*,?,1%
CC(=O)COc1cc(C)cc2oc(=O)cc(-c3ccccc3)c12,i,-6%,i,0%,-1%
O=c1n2c(c(O)n1C1CCCCC1)C(c1ccccc1)=Nc1ccccc1C2,16µM*,.,i,.,6%
CCCCOCCCNC(=S)Nc1ccc(S(=O)(=O)N2CCOCC2)cc1,18µM*,20%,?,63%,0%
COC(=O)c1sc(NC(=O)c2ccco2)nc1C,i,-5%,i,-6%[9.22 µM],2%
COc1ccc(CCn2c3c(c(=O)[nH]c2=O)C(NC(=O)c2ccccc2F)(C(F)(F)F)C(=O)N3)cc1OC (stereo not drawn),i,.,i,.,1%
C[C@@H](NC(=O)[C@@H]1Cc2ccccc2CN1C(=O)OC(C)(C)C)C(=O)NC1CCCC1,i,1%,i,?,-1%
CC(NCC(=O)NCCc1ccc(S(N)(=O)=O)cc1)c1ccc(F)cc1 (stereo not drawn),i,-5%,i,26µM*,0%
CCN(CCNC(=O)C1CCN(Cc2nc(-c3cccc(Cl)c3)oc2C)CC1)c1ccccc1,2.6µM*,?,?,?,-1%
O=C(NCCc1nnc2n1CCN(Cc1c(F)cccc1F)CC2)c1ccc(F)cc1,.,.,.,.,0%
CCN1/C(=C/c2ccc3cc(C)cc(C)c3[n+]2CC)Sc2cc(C)ccc21,i,5.8µM*,i,0%,0%
COc1cccc(OCCCn2cc(/C=C3/C(=N)N4C=C(C)SC4=NC3=O)c3ccccc32)c1,i,8.2µM*,i,7%,10%
CSCCNC(=O)C1(C)CCN1C(=O)C/C=C/c1ccccc1 (stereo not drawn),?,.,i,.,0%
Cc1ccc(NCc2ccc(O)c3ncccc23)cc1,i,5%,i,?,-1%
CN1/C(=C\C(=S)NC(=O)c2cccc(Br)c2)C(C)(C)c2ccccc21,8.2µM*,?,?,?,5%
CC(C)(CNC(=O)c1cnn(-c2nccc(-c3cccs3)n2)c1C1CC1)N1CCOCC1,.,.,.,.,2%
Cc1ccc(-n2nnc3c(SCC(=O)NCc4ccco4)ncnc32)cc1,?,23µM*,?,8%,1%
Cc1ccc2c(c1)S/C(=C\c1cccc[n+]1C)N2CCO,?,1%,?,-40%,1%
Cc1cccc(NC(=O)c2ccc([N+](=O)[O-])o2)n1,?,?,i,3.7µM*,-5%
Nc1nonc1-n1nnc(C(=O)N/N=C/c2cccnc2)c1CSC1=NCCS1,i,18µM*,i,6%,3%
SMILES,KB-V1 MDR tox,MCF10A rerep,KB-3-1 tox,SW480 rerep,PINK1 modulator
COc1ccc(NC(=O)c2cc3cc(OC)ccc3oc2=O)cc1,i,-9%,i,-3%,25µM*
COc1ccc(/C=C2\Sc3ccc(C(=O)N4CCN(Cc5ccccc5)CC4)cc3N(C)C2=O)cc1OC,i,21µM*,i,?,1%
CCC(=O)Oc1cc(C(C)(C)C)cc2cc(-c3nc(-c4ccc(OC)cc4OC)no3)c(=O)oc12,.,.,.,.,1%
Cc1c(C#N)c(NC(=O)CCl)n(Cc2cccs2)c1C,?,?,?,5.8µM*,-1%
Cc1ccc(OCC(=O)N(Cc2ccccc2)C(C)(C)C)c([N+](=O)[O-])n1,23µM*,-2%,i,-50%,-1%
CCOC(=O)c1ccc(NC(=O)c2ccc3c(c2)c(C)c(C)n3Cc2ccc(F)cc2)cc1,i,.,i,.,3%
Cc1ccc(S(=O)(=O)N2CCN(CC(=O)Nc3ccc4c(c3)CCC4)CC2)cc1C,2.9µM*,7%,?,-3%,0%
O=C(CN1C(=O)c2cccc3cccc(c23)C1=O)NCCCO,i,-1%,i,-11%,0%

# From PubChem BioAssay
